Shown are actives, neighbours in structure and some others; about 1.3% of the full set was active somewhere.
PTHR1 agonist: qHTS for PTHR1 Agonists: Primary Screen; Parathyroid hormone/parathyroid hormone-related peptide receptor (Homo sapiens), Q03431; HEK293 GP2 PTHR1 cells, GloSensor cAMP luminescence, 1 h; Potency, µM (highest dose often 115 µM), for inactives: at the highest dose activation, hits mostly activators; actives 0.075% (n = 410,000); also: potency is read from the fitted curve at half-maximal effect; nearly all actives have a fitted effect of over 55% in size
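HEK-293-derived GP2 cells expressing PTHR1 and a GloSensor cAMP reporter, 3,000/well, plated overnight, given luciferin plus IBMX (each 0.5 mM as added) for 1 h at 37 °C, then compound for 1 h at 37 °C. Luminescence was read after 15 min at room temperature.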
Giardia killer: Small Molecules that selectively kill Giardia lamblia: qHTS; AID 540267, 2011; actives 0.15% (n = 340,000); activity change, % at 7.66 µM, hits read low; Giardia lamblia trophozoite viability; in the data active = activity change below about -80%; inconclusive = between about -30% and that limit;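 also: parasites exposed to compound for two days anaerobically before the ATP read; % is scaled to controls: 0 for no effect and ±100 for the full control effect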
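Trophozoites 100 cells/well + cpd; 48 hrs, 37 deg C, anaerobic. ATPLite 1-Step added, 15-30 min RT, luminescence read (ATP-based viability).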
PINK1 modulator: A Quantitative High throughput Screen to Identify Chemical Modulators of PINK1 Expression; PINK1 immunofluorescence, high-content cytometry, 24 h; Potency, µM (series often up to 76.6 µM), without a hit: at the highest dose activation (PINK1 increase), hits mostly activators; actives 0.2% (n = 410,000); AID 624263, 2012; active = well fitted activation curve with a large enough effect; inconclusive = small, poorly fitted or top-dose-only effect; cell line not stated here; also: potency is read from the fitted curve at half-maximal effect; % of control where 0% means no effect; nearly all actives have a fitted effect of over 65% in size
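Fluorescence from anti-PINK1 antibody, together with nuclear and cell stains, was scanned on a laser-scanning cytometer. Before staining, stable-line cells were incubated 24 hours with compounds at 5 concentrations; primary antibody 12 h at 10 degrees C.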
miR-21 reporter: qHTS Assay for Modulators of miRNAs and/orActivators of miR-21 | HeLa miR-21 FLuc reporter, luciferase, 48 h | 340,000 tested, under 10 active | Potency, µM (top dose mostly 38.3 µM), without a hit: at the highest dose activity change, positive = activation, usual class: activators;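 also: % of control where 0% means no effect; miR-21 action dims this reporter so a rising signal means less miR-21 action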
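Compounds were titrated across several concentrations (up to approximately 40 uM) and incubated 48 hours with HeLa miR-21-FLuc reporter cells (miR-21 target sequence downstream of FLuc, endogenous miR-21). Readout was firefly luciferase luminescence after lytic detection reagent.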
ERG-DNA inh: qHTS for Small Molecule Inhibitors of the ERG Ets/DNA interaction. Transcriptional regulator ERG (Homo sapiens), P11308. Potency, µM (titrated, usually from 76.9 µM), for inactives: at the highest dose FP activity, negative = inhibition, hits mostly inhibitors. actives 0.028% (n = 370,000). fluorescence polarization, His-ERG Ets domain / labelled DNA. AID 624246, 2012; active = well fitted inhibition curve with a large enough effect in the polarisation, with a control signal flat; inconclusive = small, poorly fitted or top-dose-only effect, or effect the other way, or a change in a side signal; inactive = no such curve, though single readings can be large or run the other way; the % refers to the polarisation;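 also: polarization taken with two DNA probes labelled with fluorescein and Texas red; potency is read from the fitted curve at half-maximal effect; % of control where 0% means no effect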
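His-tagged ERG Ets domain (1 uM in the protein solution; 300mM KCl, 50mM Tris-HCl, 1mM EDTA, 1mM DTT, pH 7.5) received compound, then a probe mix of 5 nM fluorescein-DNA and 100nM Texas-615-DNA. Fluorescence polarization was read for both dyes.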
ALOX12 inh: Primary qHTS assay for inhibitors of human arachidonate 12S-lipoxygenase (ALOX12): Round 2; purified 12hLO, xylenol orange hydroperoxide absorbance; Potency, µM (titrated, usually from 108 µM), for inactives: at the highest dose activity change, negative = inhibition, actives largely listed as inhibitors; actives 1.1% (n = 580,000); AID 1671190, 2021; also: potency is read from the fitted curve at half-maximal effect; % is scaled to controls: 0 for no effect and ±100 for the full control effect
Target sequence (P18054 whole entry, looked up): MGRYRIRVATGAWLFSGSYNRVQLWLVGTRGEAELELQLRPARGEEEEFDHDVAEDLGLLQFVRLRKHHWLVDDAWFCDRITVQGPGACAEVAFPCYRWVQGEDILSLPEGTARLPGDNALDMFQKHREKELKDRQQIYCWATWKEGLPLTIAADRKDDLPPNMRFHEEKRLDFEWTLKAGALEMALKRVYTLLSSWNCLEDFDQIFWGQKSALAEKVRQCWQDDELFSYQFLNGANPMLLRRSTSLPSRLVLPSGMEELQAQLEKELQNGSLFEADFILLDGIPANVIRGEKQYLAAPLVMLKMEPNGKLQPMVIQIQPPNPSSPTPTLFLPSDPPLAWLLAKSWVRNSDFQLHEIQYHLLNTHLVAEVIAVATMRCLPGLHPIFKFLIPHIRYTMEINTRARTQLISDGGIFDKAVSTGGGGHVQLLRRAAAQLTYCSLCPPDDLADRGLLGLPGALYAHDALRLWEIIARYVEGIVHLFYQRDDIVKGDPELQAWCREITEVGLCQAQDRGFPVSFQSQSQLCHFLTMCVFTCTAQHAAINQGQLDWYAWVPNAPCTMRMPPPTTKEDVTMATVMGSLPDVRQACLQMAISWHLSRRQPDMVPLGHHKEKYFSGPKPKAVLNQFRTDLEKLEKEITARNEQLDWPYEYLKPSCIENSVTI
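Purified human 12hLO at 150 nM in 25 mM Hepes, 0.01% Triton X-100, pH 7.0, preincubated 15 min at room temperature with compound. Reaction started with 40 uM arachidonic acid, 30 min at room temperature. Hydroperoxide measured by Fe-xylenol orange, 573/405 nm absorbance ratio.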
* hit, by the source's call; [ ] = another dose, or the depositor's remark. Unless noted, calls follow the shape of the dose curve; as a rule, active = well fitted curve in the direction sought with a large enough effect; inconclusive = small, poorly fitted or top-dose-only effect, or another doubt; inactive = no such curve, though single readings can be large; an effect the other way counts as inactive or inconclusive.

For S=C(NCc1ccccc1)Nc1cccc2ccccc12 the results were PTHR1 agonist -37%, Giardia killer 3, PINK1 modulator 0%, miR-21 reporter -4%, ERG-DNA inh 19% and ALOX12 inh 45µM*.
COc1ccccc1Cn1c(=S)[nH]c2cc(C(=O)N3CCCC3)ccc2c1=O was read as PTHR1 agonist -4%, Giardia killer 2, PINK1 modulator 4%, miR-21 reporter 3%, ERG-DNA inh -10% and ALOX12 inh 45µM*.
Screening Cc1c(C(=O)OC2CCC(C)CC2)[nH]c2c1C(=O)CC(c1ccc(N(C)C)cc1)C2 (stereo not given) returned PTHR1 agonist -44%, PINK1 modulator 6%, miR-21 reporter -4%, ERG-DNA inh 0% and ALOX12 inh -4%.
For O=c1c(-c2n[nH]c(=S)n2-c2ccccc2)cccn1Cc1cccc(Cl)c1 the results were PTHR1 agonist -1%, Giardia killer 17, PINK1 modulator -1%, miR-21 reporter -23%, ERG-DNA inh 7% and ALOX12 inh -6%.
CCCCCCCn1c2c(c(=N)c3c1CCC3)CCCC2 was read as PTHR1 agonist -10%, Giardia killer -2, PINK1 modulator 11µM*, miR-21 reporter inconclusive, ERG-DNA inh 12% and ALOX12 inh inconclusive.
COc1ccc(CCNC(=O)CCNC(=O)c2ccc(Br)cc2)cc1OC was read as PTHR1 agonist inactive, Giardia killer inconclusive, PINK1 modulator 1%, miR-21 reporter -8%, ERG-DNA inh -12% and ALOX12 inh -6%.
Cc1cccc(Nc2n[nH]c(=S)s2)c1C was read as PTHR1 agonist -7%[57.5 µM], Giardia killer -1, miR-21 reporter -16% and ALOX12 inh 6.3µM*.
`CCCCn1c(NC(=O)c2ccccc2Cl)c(C#N)c2nc3ccccc3nc21` gave PTHR1 agonist -19%[57.5 µM], Giardia killer 12, PINK1 modulator 40µM*, miR-21 reporter inconclusive, ERG-DNA inh 0% and ALOX12 inh 0%.
Screening CC(C)(C)c1ccc(S(=O)(=O)/N=C2\C=C(NS(=O)(=O)c3ccccc3)C(=O)c3ccccc32)cc1 returned PTHR1 agonist -12%, Giardia killer 1, PINK1 modulator 5%, miR-21 reporter 0%, ERG-DNA inh 46% and ALOX12 inh 25µM*.
N=C(N)SCc1ccc(O)c([N+](=O)[O-])c1 was read as PTHR1 agonist -11%, Giardia killer -19, PINK1 modulator 4%, miR-21 reporter 1%, ERG-DNA inh 5% and ALOX12 inh inconclusive.
For Cc1ccc(CN2CCC[C@]3(N[C@H](c4ccc(C(F)(F)F)cc4)[C@@H]4C(=O)N(Cc5ccccc5)C(=O)[C@@H]43)C2=O)cc1 the results were PTHR1 agonist -9%, PINK1 modulator 2% and ALOX12 inh 8.9µM*.
For CSc1nc(=S)c2[nH]c(=S)[nH]c2[nH]1 the results were PTHR1 agonist -21%, Giardia killer -18, PINK1 modulator 3%, miR-21 reporter 0%, ERG-DNA inh -4% and ALOX12 inh 0%.
For O=C(O)c1ccc2c(=O)n3c(nc2c1)/C(=C/c1cccc(O)c1)CC3 the results were PTHR1 agonist inactive, Giardia killer -9, PINK1 modulator 1%, miR-21 reporter 0%, ERG-DNA inh 0% and ALOX12 inh 7.9µM*.
c1csc(CNc2ccnc(-c3ccoc3)n2)c1 was read as PINK1 modulator 0% and ALOX12 inh 13µM*.
For CCNC(=O)NC(=O)CSc1ccc(S(=O)(=O)N2CCOCC2)cn1 the results were PTHR1 agonist inactive, Giardia killer 0, PINK1 modulator 1%, ERG-DNA inh -17% and ALOX12 inh 4%.
Screening O=C(NC(=S)NCc1ccco1)c1cccc(Cl)c1 returned miR-21 reporter -13% and ALOX12 inh inconclusive.
Nn1c(SCc2ncc(-c3ccccc3)o2)nnc1-c1ccccc1F was read as ALOX12 inh 6.3µM*.
Screening O=C(NCCc1ccccc1C(F)(F)F)C1CCC(=O)N(CCCN2CCCC2=O)C1 (stereo not given) returned PTHR1 agonist inactive, Giardia killer -11, PINK1 modulator 1%, miR-21 reporter -5%, ERG-DNA inh -9% and ALOX12 inh 3%.
Screening CCC(C(=O)NC1CCCCC1)N(Cc1cccs1)C(=O)CCC(=O)Nc1cc(C)on1 (stereo not given) returned PTHR1 agonist inactive, Giardia killer -4, PINK1 modulator -2%, miR-21 reporter 7%, ERG-DNA inh 5% and ALOX12 inh 6%.
CCC(=O)Nc1nnc(SCC(=O)NC2CCCC2)s1 was read as PTHR1 agonist inactive, Giardia killer -8, PINK1 modulator 4%, miR-21 reporter 1%, ERG-DNA inh -18% and ALOX12 inh 10%.
Screening CCC1(c2ccc(Cl)cc2)NC(=S)N(c2ccccc2)N1 (stereo not given) returned PTHR1 agonist -16%, Giardia killer -7, PINK1 modulator inconclusive, miR-21 reporter -35%, ERG-DNA inh 2% and ALOX12 inh 16µM*.
For CCc1ccc2c(CN3CCc4cc(OC)c(OC)cc4C3)cc(=O)oc2c1 the results were PTHR1 agonist -45%, Giardia killer 4, PINK1 modulator 1%, miR-21 reporter -12%, ERG-DNA inh 12% and ALOX12 inh inconclusive.
CC1=C(C(=O)OC(C)(C)C)C(c2cccc3ccccc23)NC(=S)N1 (stereo not given) was read as ALOX12 inh 51%.
Screening Nc1nc(=S)c2[nH]c(=S)[nH]c2[nH]1 returned PTHR1 agonist inactive, Giardia killer -7, PINK1 modulator -2%, ERG-DNA inh 5% and ALOX12 inh 7.9µM*.
`COc1cc(/C=N/NC(=O)Cc2cccc(C(F)(F)F)c2)ccc1OCc1ccccc1` gave ALOX12 inh -11%.
O=C(COc1ccc(Cl)cc1)Nc1cc(-c2ccccc2)no1 was read as PTHR1 agonist -20%, PINK1 modulator -3%, miR-21 reporter -23%, ERG-DNA inh -8% and ALOX12 inh -16%.
For Cc1cccc(NC(=O)c2cc(-c3ccc(C)o3)nc3ccccc23)c1 the results were ALOX12 inh 10µM*.
`O=C(c1ccc(Br)cc1)c1coc2ccc(O)cc12` gave PTHR1 agonist -14%, Giardia killer -5, PINK1 modulator 2%, ERG-DNA inh 2% and ALOX12 inh 22µM*.

Screening data deposited in PubChem by National Center for Advancing Translational Sciences (NCATS).
